This is an account of results in PubChem BioAssay AID1029 (Sanford-Burnham Center for Chemical Genomics, 2008).

About 80 (0.07%) of roughly 110,000 compounds were called active. The sample holds actives, similar compounds and a random draw of the others, so the mix is not that of the screen.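 Rule for the calls: active = inhibition above the mean of the plate negative controls plus 5 SD (cut at about 13% in these data); inactive = the rest.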

The assay in a line: blockers of IgG-bead uptake by macrophages – imaging, J774A.1 cells, IgG beads, primary screen (AID 1029).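 Note: phagocytic index as fraction of beads internalized from green versus red external bead signal; plate controls were DMSO negative control for no effect and cytochalasin-D positive control for full effect.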 To be noted: J774A.1 macrophage IgG-bead phagocytosis, at 5 µM, active compounds read high.
What is called inhibition is the relative decrease from the control value, in per cent. On to `O=C(NNC(=S)NCc1ccccc1)c1ccc(OC(F)F)cc1`, for which the inhibition was -3.86% (inactive).
As for `N=c1n(CCc2ccccc2)c2ccccc2n1Cc1ccccc1F`, the inhibition is -1.86% (inactive).
For the compound `CCCNC(=O)NC(=O)COC(=O)CC(NC(N)=O)c1ccc(Cl)cc1` (stereo unspecified), the inhibition is -1.97% (inactive).
`Cc1nc2ccccc2nc(C)c1=NOCc1ccc(Cl)cc1Cl`: the inhibition is -8.1% (inactive).
In the case of `O=C(O)c1cccc(N2C(=O)Nc3ccccc3N2O)c1`, the inhibition is -9.86% (inactive).
For `COC(=O)/C(=C1\Oc2ccc(C(C)(C)C)cc2S1)C(F)(F)F`, the inhibition was 7.86% (inactive).
Turning to `O=C(N/N=C/c1ccc(Br)o1)c1cncc(Br)c1`, the inhibition is -4.83% (inactive).
Consider `O=C(/C=C/c1cnc2ccccc2n1)NC1CCCCCC1`, for which the inhibition is -9.71% (inactive).
For the compound `CC1CCCCN1S(=O)(=O)c1ccc(S(=O)(=O)N(CC(=O)Nc2ccccc2)Cc2cccs2)cc1` (stereo unspecified), the inhibition is -1.49% (inactive).
The figure for `CCCCCNC(=O)c1cccnc1SCC(=O)Nc1ccccc1OC` is -7.81% (inactive).
For the compound `Cc1ccc(C(=O)/C=C/Nc2ccc(S(=O)(=O)Nc3onc(C)c3C)cc2)cc1`, the inhibition was 4.08% (inactive).
As for `CCn1ncc(CNC(=O)C2(C)CC2(Br)Br)c1C` (stereo unspecified), the inhibition is -2.71% (inactive).
For the compound `C/C(=N\N1CCN(Cc2ccc(C)cc2)CC1)c1ccco1`, the inhibition was -3.06% (inactive).
The figure for `NC(=O)Nc1ccccc1C(=O)NCCc1ccccc1` is 2.64% (inactive).
Regarding `CCCCCC(=O)Nc1ccc(S(=O)(=O)Nc2ccc(Cl)nn2)cc1`, the inhibition is -11.6% (inactive).
For the compound `COCCCNC(=S)NC(=O)c1ccccc1`, the inhibition is -6.86% (inactive).
For `Cc1ccc(NC(=O)COC(=O)CCc2nc3ccccc3n2-c2ccccc2)c(C)c1`, the inhibition was -9.97% (inactive).
For `Cc1cccc(C)c1NC(=O)CSc1ccc([N+](=O)[O-])cn1`, the inhibition was -2.92% (inactive).
In the case of `CCOC(=O)/C(=N\Nc1cc(Cl)ccc1Cl)N1CCN(C)CC1`, the inhibition was -4.83% (inactive).
Regarding `Cc1nnc(SCc2cc(=O)[nH]c(N3CCN(Cc4ccccc4)CC3)n2)s1`, the inhibition was 55.5% (active).
As for `CO/N=C(\N)c1ccc([N+](=O)[O-])cc1`, the inhibition was -3.92% (inactive).
For the compound `Cc1ccc(NC(=O)CSCC(=O)NC2CCCCC2)cc1`, the inhibition is 6.8% (inactive).
Consider `CCC(NC(=O)c1ccccc1NC(=O)c1ccccc1)C(=O)NNC(=O)CSc1nc2ccccc2o1` (stereo unspecified), for which the inhibition is -1.59% (inactive).
`CCS(=O)(=O)N1Cc2ccccc2CC1C(=O)Nc1nc2ccc(F)cc2s1` (stereo unspecified): the inhibition is 7.2% (inactive).
The figure for `CCOc1ccccc1N1CCN(C(=S)Nc2ccc(S(N)(=O)=O)cc2)CC1` is -1.85% (inactive); for `C=CCc1ccccc1OCC(=O)N/N=C/c1ccccc1OCC` it is 1.26% (inactive).
Turning to `O=C(c1cncc(Br)c1)N1CCN(c2ccc([N+](=O)[O-])cc2)CC1`, the inhibition is 1% (inactive).
For the compound `CC(C)(C)C(=O)NC(NC(=S)Nc1ccc(S(N)(=O)=O)cc1)C(Cl)(Cl)Cl` (stereo unspecified), the inhibition was -10.5% (inactive).
For the compound `COc1ccc(Cc2nnc(N/N=C/c3ccccc3O)[nH]c2=O)cc1OC`, the inhibition was -6.04% (inactive).
With `O=C(c1cccs1)n1nc(NCc2ccccc2)nc1NCc1ccccc1`, the inhibition was -7.68% (inactive).
For `COc1ccc(/C(C)=N/NC(=O)CCC(=O)Nc2ccc(Cl)cc2Cl)c(OC)c1`, the inhibition is 0.09% (inactive).
For `Cc1ccccc1N(C(=O)Cc1cccs1)C(C(=O)NC1CCCCC1)c1cn(C)nc1C` (stereo unspecified), the inhibition is -10.4% (inactive).
Take `S=C(NCC1COc2ccccc2O1)Nc1ccc(Br)cc1` (stereo unspecified): the inhibition was -5.67% (inactive).
Take `O=C(/C=C\c1cn(-c2ccccc2)nc1-c1cccs1)N1CCOCC1`: the inhibition was -5.61% (inactive).
With `CCC1C=C(c2ccccc2)C=CN=C1N(CC)CC` (stereo unspecified), the inhibition is -1.57% (inactive).
On to `CC(CC(=O)N1CCN(c2ccccc2)CC1)c1ccccc1` (stereo unspecified), for which the inhibition is -3.13% (inactive).
In the case of `COc1cc(C2C(N3C(=O)c4ccccc4C3=O)C(=O)N2c2ccc(C)c(C)c2)cc(OC)c1OC` (stereo unspecified), the inhibition is -9.54% (inactive).
Turning to `O=C1CCCC(O)=C1N=Nc1ccc2ncsc2c1`, the inhibition was 105% [artifact] (active).
Take `Cc1ccc(C(=O)NC(C)c2ccccc2)cc1Br` (stereo unspecified): the inhibition was -1.23% (inactive).
As to `COc1ccc([C@H]2[C@H](C(C)=O)N3N=Cc4ccccc4C3C23C(=O)OC(C)(C)OC3=O)cc1` (stereo partly specified), the inhibition is 5.33% (inactive).
The figure for `CCOC(=O)CNC(=O)/C=C/c1c(Cl)cccc1Cl` is -2.32% (inactive); for `CC(=O)NC(Cc1ccccc1)C(=O)NC1CCN(c2ncccc2[N+](=O)[O-])CC1` (stereo unspecified) it is 1.47% (inactive).
As to `CCCCOc1ccc(C(=O)N/C(=C/C=C/c2ccccc2)C(=O)N2CCOCC2)cc1`, the inhibition was -6.1% (inactive).
Regarding `CC(C)(C)C(=O)N1CCC[C@@]1(CO)C(=O)O`, the inhibition was 0.17% (inactive).
`Cc1ccc(C)c(OCC(=O)N2CCN(C(=O)c3ccco3)CC2)c1`: the inhibition was -4.31% (inactive).
With `CCc1ccc(NC(=O)CC2C(=O)NCCN2C(=S)Nc2ccccc2)cc1` (stereo unspecified), the inhibition was 0.25% (inactive).
Regarding `COc1cc(CCC(=O)OCC(=O)Nc2cccc(S(N)(=O)=O)c2)cc(OC)c1OC`, the inhibition was -3.93% (inactive).
As for `Cc1ccc(SCCC(=O)NC(C(C)C)C(C)C)cc1`, the inhibition was -6.42% (inactive).
Regarding `COCCNc1cc(NCCOC)c([N+](=O)[O-])cc1[N+](=O)[O-]`, the inhibition is -0.9% (inactive).
As for `CCCCC(=O)Nc1ccc(C(=O)Nc2cc(C(F)(F)F)ccc2Cl)cc1`, the inhibition is -2.66% (inactive).
The figure for `CC1=C[C@H]2Cc3cc(C)cc(C)c3S(=O)(=O)[C@@H]2C=C1` is -2.51% (inactive); for `CC(=O)c1ccc(NC(=S)NC(=O)CC(C)C)cc1` it is -4.19% (inactive).
For the compound `CC(=O)Nc1ccc(/C(C)=N/NC(=O)CN(c2ccccc2Br)S(C)(=O)=O)cc1`, the inhibition was -1.53% (inactive).
As to `Cc1nn(Cc2ccc(F)cc2)c(C)c1NC(=O)c1cccnc1Cl`, the inhibition was -2.17% (inactive).
As for `O=[N+]([O-])c1cccc(C2=NCCS2)c1`, the inhibition was 0.05% (inactive).
With `COc1cccc(NC(=S)NCc2ccco2)c1`, the inhibition was -4.01% (inactive).
The figure for `COc1cc(C(=O)NNC(=O)c2ccc(S(=O)(=O)N3CCCCC3)cc2)cc(OC)c1OC` is -4.43% (inactive); for `O=c1cc(CSc2ccccn2)nc(N2CCN(c3ccccc3)CC2)[nH]1` it is -1.3% (inactive).
The figure for `Cn1cc(C(=O)NCc2ccccc2F)cn1` is 1.49% (inactive).
`CCC1CCCCN1C(=S)Nc1ccc(C(C)=O)cc1` (stereo unspecified): the inhibition is -9.4% (inactive).
Consider `c1coc(-c2nc3nc4ccccc4n3nc2-c2ccco2)c1`, for which the inhibition is -0.8% (inactive).
As for `CC(C)C(C)(C#N)NC(=O)CSc1nc2scc(-c3ccccc3)c2c(=O)[nH]1` (stereo unspecified), the inhibition was -2.01% (inactive).
As for `O=C(Cn1cc(C(F)(F)F)ccc1=O)N/N=C/c1ccc(Cl)cc1Cl`, the inhibition is -1.82% (inactive).
For `CN(C)c1ccc(/C=N/NC(=O)c2ccc(Cn3cc(Br)cn3)o2)cc1`, the inhibition was -0.35% (inactive).
The figure for `O=[N+]([O-])c1ccc(NCCCO)c(C(F)(F)F)c1` is -3.18% (inactive); for `CCc1c(C)nc(N2CCN(Cc3ccccc3)CC2)[nH]c1=O` it is -1.2% (inactive); for `O=C(CN1C(=O)/C(=C\c2ccccc2F)SC1=S)Nc1nc2ccccc2s1` it is -11.3% (inactive).
Take `CC(=O)c1c(N2CCN(c3ccc(F)cc3)CC2)nc(=S)n(-c2ccccc2)c1C`: the inhibition is -2.05% (inactive).
Consider `O=C(Nc1ccccc1)/C(=C/c1ccc([N+](=O)[O-])cc1)NC(=O)c1ccccc1`, for which the inhibition is -6.22% (inactive).
The figure for `CN(C)CCNC(=O)/C(=C/c1cccc([N+](=O)[O-])c1)NC(=O)c1ccccc1` is -4.59% (inactive).
As to `O=C(O)c1ccc2c(c1)C(=O)N(NC(=O)c1ccc(O)cc1)C2=O`, the inhibition was -5.14% (inactive).
As to `COc1ccc(C/C(C)=N/NC(=O)c2cc(C)oc2C)cc1`, the inhibition was -3.05% (inactive).
Turning to `COCC(=O)Nc1cc(C(=O)OC)cc(C(=O)OC)c1`, the inhibition is -2.4% (inactive).
Regarding `CCOc1ccc(Oc2nc(C)cc(OC)n2)nn1`, the inhibition was -0.15% (inactive).
For `O=C(/C=C/NCc1ccc(F)cc1)c1ccccc1`, the inhibition is -1.23% (inactive).
Regarding `COc1ccc(C(=O)COC(=O)c2ccc3ccccc3n2)cc1`, the inhibition is -5.54% (inactive).
With `CCc1ccc(C2C(C#N)=C(N)N(N(C)C)C3=C2C(=O)CCC3)s1` (stereo unspecified), the inhibition was -3.98% (inactive).
Turning to `CCCOC(=O)c1ccc(N2C(=O)c3ccccc3C2=O)cc1`, the inhibition was -13.4% (inactive).
For the compound `Cc1scc(C(=O)NNC(=S)NCc2ccccc2)c1C`, the inhibition was -4.2% (inactive).
`Cc1ccccc1OCC(=O)Nc1nc(C)c(C(=O)N(C)C)s1`: the inhibition was -2.14% (inactive).
With `COC(C(=O)NCc1ccccc1C)c1ccccc1` (stereo unspecified), the inhibition was -6.05% (inactive).
As for `COc1cc2c(cc1OC)C(Nc1ccc(S(N)(=O)=O)cc1)=NC(C)(C)C2`, the inhibition is -2.77% (inactive).
As for `Cc1ccc(-n2[nH]c(C)c(/C=N/NC(=O)c3cccc([N+](=O)[O-])c3)c2=O)cc1C`, the inhibition was -4.72% (inactive).
With `Cc1cc(C(=O)NNC(=S)NC(C)c2ccccc2)cs1` (stereo unspecified), the inhibition was -2.01% (inactive).
The figure for `Cc1nc2c(C(=O)NCc3cccs3)cnn2c(C)c1Cc1ccc(F)cc1` is -10.6% (inactive); for `CCOC(=O)C1=C(C)NC(=S)NC1c1cccs1` (stereo unspecified) it is -4.52% (inactive); for `C=CCn1c(SCc2ccc(Cl)c(Cl)c2)nnc1C(CO)NC(=O)c1ccc(OC)cc1` (stereo unspecified) it is -2.58% (inactive).
In the case of `COC(=O)c1ccccc1NC(=S)NC(=O)c1ccccc1F`, the inhibition is -2.31% (inactive).
For the compound `CCCn1c(=O)c2c(C(F)(F)F)cc(-c3cccs3)nc2n(CCC)c1=O`, the inhibition is 1.31% (inactive).
The figure for `Cc1c(Cl)c([N+](=O)[O-])nn1CCCC(=O)Nc1cc(Cl)ccc1Cl` is -3.17% (inactive); for `COc1cc(/C=N/O)ccc1OCc1ccc([N+](=O)[O-])cc1` it is 0.55% (inactive).
